Experimental data published in PubChem BioAssay.
Results filed as inconclusive are left out. Activity calls are given as the source filed them.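 Rule for the calls, unless noted: active = efflux inhibition above 0.42, the validation set average plus 4 SD; inconclusive = no clear call, values can overlap the other calls; inactive = the rest.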

Key:
[1] = yeast TOR pathway RPL19A-GFP modulators, primary screen, cell-based, S. cerevisiae, multiplex flow cytometry (AID 1862; in the data active = percent of DMSO control GFP below about 86%;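 note: lower values mimic rapamycin by blocking the RPL19A rise seen in DMSO cells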); details: S. cerevisiae RPL19A-GFP strain, flow cytometry fluorescence, 3 h; at 10 µM; stronger effect = lower value
[2] = modulators of MEP2-GFP levels in yeast, primary screen, S. cerevisiae, multiplex flow cytometry (AID 1867;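 active = GFP response, as percent of the DMSO control, above the screen-wide mean plus 3 SD, about 139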;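 note: median GFP channel fluorescence of barcode-gated MEP2-GFP cells measured by flow cytometry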); details: S. cerevisiae MEP2-GFP strain, 3 h, at 10 µM, stronger effect = higher value, 100% means same as DMSO wells
[3] = modulators of CIT2-GFP expression in yeast, primary screen, S. cerevisiae, GFP fusion, multiplex flow cytometry (AID 1870;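 active = percent response above a set limit, the screen-wide mean plus 3 SD, cut at about 130% in these data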;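 note: barcoded CIT2-GFP strain pooled with four other GFP strains with rapamycin as positive control; median GFP fluorescence per well over plate mean of DMSO wells so 100% = DMSO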); details: 3 h, at 10 µM, stronger effect = higher value
[4] = modulators of LAP4-GFP expression in yeast, primary screen, S. cerevisiae, multiplex flow cytometry (AID 1873;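 active = GFP signal, as percent of the solvent control, above the screen mean plus 3 SD, about 149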); details: 3 h, at 10 µM, stronger effect = higher value
[5] = modulators of AGP1-GFP expression in yeast TOR pathway, primary screen, cell-based, multiplex flow cytometry, S. cerevisiae (AID 1887;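 active = GFP signal above the screen-wide mean plus 3 SD, that is over about 124.5% of the solvent control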;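 note: AGP1-GFP fusion strain of S. cerevisiae within a five-strain barcoded multiplex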); details: 3 h, at 10 µM, stronger effect = higher value
[6] = inhibitors of CD8+ T cell-vesicle binding, pilot screen, LFA-1/ICAM-1 modulator project, MLPCN validation set, flow cytometry (AID 2523;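 active = response below a set limit, under 55% cells CD8-positive and vesicle-bound, and CD8 cells' 90th-percentile brightness under 279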;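 for vesicle binding response: mean PE anti-B7-1 fluorescence of CD8+ cells relative to row control; 100% = QL9-loaded vesicles with DMSO vehicle in the same plate row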); details: 2C mouse CD8+ T cells, at 7 µM, stronger effect = lower value; double positive events: measured here: CD8+/vesicle+ event percentage
[7] = molecular target: Integrin beta-1 (Homo sapiens) + Integrin alpha-4 (Homo sapiens) (UniProt P13612+P05556); experiment: inhibition of HUTS-21 binding to VLA-4, pilot screen, VLA-4 allosteric modulator project, U937 cells, HUTS-21 mAb, flow cytometry, validation set (AID 2674;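 active = inhibition above 50%, about 3 SD of the validation set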;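 note: antibody binding induced by the VLA-4 ligand LDV present at three times its Kd; 0% = LDV ligand with antibody and no compound and 100% = antibody without LDV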); details: HUTS-21 LIBS mAb binding, at 6.7 µM, stronger effect = higher value, binding induced by LDV ligand
Chain of Integrin beta-1 (Homo sapiens) + Integrin alpha-4 (Homo sapiens) (P05556 whole entry, looked up): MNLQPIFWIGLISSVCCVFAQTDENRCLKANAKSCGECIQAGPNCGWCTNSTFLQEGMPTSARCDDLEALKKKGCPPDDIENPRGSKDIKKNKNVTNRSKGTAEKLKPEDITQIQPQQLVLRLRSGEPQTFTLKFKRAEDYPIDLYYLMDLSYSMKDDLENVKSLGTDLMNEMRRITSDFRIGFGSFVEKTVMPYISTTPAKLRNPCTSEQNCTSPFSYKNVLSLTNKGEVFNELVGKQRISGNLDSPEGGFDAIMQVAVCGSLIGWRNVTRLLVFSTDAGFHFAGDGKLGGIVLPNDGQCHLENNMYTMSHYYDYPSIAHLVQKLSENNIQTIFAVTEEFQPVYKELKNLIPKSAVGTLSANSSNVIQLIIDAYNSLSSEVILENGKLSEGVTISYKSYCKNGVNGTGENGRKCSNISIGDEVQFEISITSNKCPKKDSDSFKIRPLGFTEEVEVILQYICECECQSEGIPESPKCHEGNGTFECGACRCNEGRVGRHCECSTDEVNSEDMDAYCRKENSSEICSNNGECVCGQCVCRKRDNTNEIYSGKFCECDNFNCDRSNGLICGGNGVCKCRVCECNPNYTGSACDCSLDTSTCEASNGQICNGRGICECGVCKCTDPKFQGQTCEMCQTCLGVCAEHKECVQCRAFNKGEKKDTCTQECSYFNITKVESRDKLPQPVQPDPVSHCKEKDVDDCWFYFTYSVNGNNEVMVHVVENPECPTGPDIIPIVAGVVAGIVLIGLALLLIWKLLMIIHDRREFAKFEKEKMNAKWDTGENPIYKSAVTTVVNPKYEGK
Chain of Integrin beta-1 (Homo sapiens) + Integrin alpha-4 (Homo sapiens) (P13612 whole entry, looked up): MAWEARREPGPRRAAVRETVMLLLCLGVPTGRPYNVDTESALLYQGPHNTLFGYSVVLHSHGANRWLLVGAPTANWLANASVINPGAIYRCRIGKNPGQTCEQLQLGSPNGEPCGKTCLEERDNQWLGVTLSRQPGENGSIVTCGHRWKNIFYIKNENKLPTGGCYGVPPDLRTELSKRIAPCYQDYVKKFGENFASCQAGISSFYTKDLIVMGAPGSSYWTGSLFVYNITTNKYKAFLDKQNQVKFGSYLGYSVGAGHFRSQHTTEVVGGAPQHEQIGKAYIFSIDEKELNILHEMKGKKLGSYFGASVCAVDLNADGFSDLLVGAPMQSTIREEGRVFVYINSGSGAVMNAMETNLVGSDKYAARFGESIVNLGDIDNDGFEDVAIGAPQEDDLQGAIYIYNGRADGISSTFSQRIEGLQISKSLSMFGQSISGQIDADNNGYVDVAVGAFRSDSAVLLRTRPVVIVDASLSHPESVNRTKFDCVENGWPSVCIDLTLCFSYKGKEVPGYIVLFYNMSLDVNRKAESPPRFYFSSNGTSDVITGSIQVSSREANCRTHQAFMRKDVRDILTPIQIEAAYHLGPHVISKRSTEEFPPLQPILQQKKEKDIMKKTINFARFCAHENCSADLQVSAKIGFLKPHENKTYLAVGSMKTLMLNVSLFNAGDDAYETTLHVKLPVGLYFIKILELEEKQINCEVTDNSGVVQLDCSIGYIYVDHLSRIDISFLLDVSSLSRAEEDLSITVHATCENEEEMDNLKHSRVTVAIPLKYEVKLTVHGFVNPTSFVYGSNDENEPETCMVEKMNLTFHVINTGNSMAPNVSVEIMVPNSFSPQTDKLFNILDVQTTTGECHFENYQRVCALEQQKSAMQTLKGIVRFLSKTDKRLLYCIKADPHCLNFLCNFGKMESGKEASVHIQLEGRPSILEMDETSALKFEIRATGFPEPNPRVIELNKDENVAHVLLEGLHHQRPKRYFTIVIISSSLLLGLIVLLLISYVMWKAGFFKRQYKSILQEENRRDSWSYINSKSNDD

[8] = superoxide lowering in aged yeast cells, pilot screen, validation compound set (AID 2706;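 active = superoxide response below 65% of plate, a cut near 3 SD across the whole screen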;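 note: yeast exposed to compound for one week at 30 degrees C before staining; 100% = mean of all compound wells on the same plate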); details: S. cerevisiae aging, superoxide DHE fluorescence; at 10 µM; stronger effect = lower value
[9] = molecular target: Beta-adrenergic receptor kinase 1 (Homo sapiens) (UniProt P25098); experiment: GRK2 binders displacing RNA aptamer, biochemical, validation, human GRK2, bead flow cytometry (AID 488806;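 active = aptamer binding inhibition above 30%, about 3 SD of noise from non-fluorescent compounds; inactive = inhibition at or below 30%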); details: bead-bound GRK2, FAM-aptamer displacement, at 10 µM, stronger effect = higher value
Chain of Beta-adrenergic receptor kinase 1 (Homo sapiens) (P25098 whole entry, looked up): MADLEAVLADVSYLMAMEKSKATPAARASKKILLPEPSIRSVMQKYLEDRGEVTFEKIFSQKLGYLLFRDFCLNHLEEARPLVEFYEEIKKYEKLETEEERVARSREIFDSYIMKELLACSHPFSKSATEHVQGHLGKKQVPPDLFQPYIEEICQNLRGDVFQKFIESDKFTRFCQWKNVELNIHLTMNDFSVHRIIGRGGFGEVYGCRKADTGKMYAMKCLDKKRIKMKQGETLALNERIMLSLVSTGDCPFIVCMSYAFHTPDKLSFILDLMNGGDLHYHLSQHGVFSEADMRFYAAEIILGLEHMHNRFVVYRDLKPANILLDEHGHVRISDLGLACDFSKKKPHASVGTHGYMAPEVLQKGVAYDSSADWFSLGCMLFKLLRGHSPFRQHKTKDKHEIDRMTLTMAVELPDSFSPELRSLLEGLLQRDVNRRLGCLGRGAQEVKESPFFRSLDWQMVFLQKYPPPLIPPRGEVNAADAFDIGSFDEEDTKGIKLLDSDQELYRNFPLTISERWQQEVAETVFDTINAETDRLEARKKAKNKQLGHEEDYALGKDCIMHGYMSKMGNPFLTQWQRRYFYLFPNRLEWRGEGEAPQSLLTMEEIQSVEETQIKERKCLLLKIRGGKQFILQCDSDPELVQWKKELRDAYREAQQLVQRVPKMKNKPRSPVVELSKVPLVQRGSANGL

[10] = molecular target: Beta-2 adrenergic receptor (Homo sapiens) (UniProt P07550); experiment: beta2AR agonists driving receptor internalization, pilot screen, cell-based, FAP fluorogen, flow cytometry, validation set (AID 504459;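 active = percent response above 42, roughly 3 SD of non-fluorescent test compounds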;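 note: agonist-driven loss of surface beta2AR via internalization measured by FAP dye flow cytometry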); details: Am2.2-beta2AR cells, FAP surface receptor flow cytometry; at 10 µM; stronger effect = higher value
Chain of Beta-2 adrenergic receptor (Homo sapiens) (P07550 whole entry, looked up): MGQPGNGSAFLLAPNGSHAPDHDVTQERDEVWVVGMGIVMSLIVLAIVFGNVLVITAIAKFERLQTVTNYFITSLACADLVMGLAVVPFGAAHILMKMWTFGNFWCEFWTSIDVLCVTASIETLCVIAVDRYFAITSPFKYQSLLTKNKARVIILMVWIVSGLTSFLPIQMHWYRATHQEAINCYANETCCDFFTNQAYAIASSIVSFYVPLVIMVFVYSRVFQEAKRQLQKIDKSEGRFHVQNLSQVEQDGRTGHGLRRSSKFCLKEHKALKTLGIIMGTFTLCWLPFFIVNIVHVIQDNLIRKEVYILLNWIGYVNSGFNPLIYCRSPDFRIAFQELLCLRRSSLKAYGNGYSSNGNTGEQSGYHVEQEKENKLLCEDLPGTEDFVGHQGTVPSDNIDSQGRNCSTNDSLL

[11] = molecular target: AP-2 complex subunit beta (Homo sapiens) (UniProt P63010); experiment: inhibitors of arrestin peptide binding to AP2, pilot screen, biochemical, validation set, GST-AP2 beads, flow cytometry (AID 504541;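 active = inhibition above 54%, about 3 SD of non-fluorescent compounds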;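 note: AP2 carries R879A mutation and is captured from E. coli lysate; bead-bound FITC arrestin peptide fluorescence measuring arrestin peptide binding to AP2; 0% = DMSO wells and 100% = excess unlabeled arrestin peptide control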); details: FITC arrestin peptide, at 10 µM, stronger effect = higher value, AP2 beta2 appendage fragment, R879A mutant
Chain of AP-2 complex subunit beta (Homo sapiens) (P63010 whole entry, looked up, the tested form may be a part, one chain of several): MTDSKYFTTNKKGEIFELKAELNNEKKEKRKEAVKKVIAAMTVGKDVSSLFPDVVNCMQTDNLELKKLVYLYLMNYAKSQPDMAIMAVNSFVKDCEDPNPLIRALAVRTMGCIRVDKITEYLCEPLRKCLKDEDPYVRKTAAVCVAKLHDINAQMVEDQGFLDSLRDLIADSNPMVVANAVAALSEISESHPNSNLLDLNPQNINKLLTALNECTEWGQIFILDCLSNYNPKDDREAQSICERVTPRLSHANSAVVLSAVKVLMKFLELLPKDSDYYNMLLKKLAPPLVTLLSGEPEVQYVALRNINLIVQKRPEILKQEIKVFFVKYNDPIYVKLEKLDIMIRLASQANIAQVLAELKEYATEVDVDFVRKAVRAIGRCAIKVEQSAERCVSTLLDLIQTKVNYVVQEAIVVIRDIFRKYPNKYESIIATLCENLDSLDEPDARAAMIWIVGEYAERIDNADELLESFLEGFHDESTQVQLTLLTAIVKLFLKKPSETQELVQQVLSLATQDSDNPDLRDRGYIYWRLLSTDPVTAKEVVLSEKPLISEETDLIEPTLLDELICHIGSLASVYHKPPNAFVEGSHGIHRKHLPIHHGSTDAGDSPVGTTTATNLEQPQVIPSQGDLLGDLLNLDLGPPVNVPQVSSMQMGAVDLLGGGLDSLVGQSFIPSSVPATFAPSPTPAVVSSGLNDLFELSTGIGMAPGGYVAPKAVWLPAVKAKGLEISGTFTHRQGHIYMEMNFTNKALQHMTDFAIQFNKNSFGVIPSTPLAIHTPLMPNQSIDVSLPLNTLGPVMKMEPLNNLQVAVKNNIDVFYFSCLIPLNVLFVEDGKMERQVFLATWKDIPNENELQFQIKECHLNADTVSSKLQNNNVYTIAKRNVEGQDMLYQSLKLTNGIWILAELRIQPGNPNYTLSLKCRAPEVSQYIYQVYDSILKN

[12] = yeast V-ATPase proton transport modulators, S. cerevisiae, pHLuorin, HTS validation (AID 504600; in the data active = response above about 15%;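 note: plate controls were DMSO for no effect and reference compound for full effect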); details: S. cerevisiae pHLuorin cytosolic pH, at 10 µM, stronger effect = higher value
[13] = system: anti-desmoglein-3 scFv antibody binding to human DSG3; experiment: inhibitors of anti-DSG3 scFv binding to DSG3, pilot screen, biochemical, validation compound set, bead-based, flow cytometry (AID 588368;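 active = binding below the plate cutoff, the plate median minus 3 SD, with a reading above zero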;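 note: signal is the median channel fluorescence of bead-bound GFP antibody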); details: Protein G beads, DSG3-Fc, scFv-GFP binding, at 10 µM, stronger effect = lower value
[14] = inhibitors of fungal efflux pumps CDR1, CDR2, MDR1, pilot screen, validation compound set, multiplex, phenotypic (AID 588506);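 note: Nile Red retained in cells so higher fluorescence means more efflux inhibition; 0 = negative control wells and 1 = enniatin B 25 µM full block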; details: S. cerevisiae pump-expressing triplex, Nile Red efflux flow cytometry; at 10 µM; stronger effect = higher value; the pumps come from Candida albicans
[15] = molecular target: ATP-binding cassette sub-family B member 6 (Homo sapiens) (UniProt Q9NP58); experiment: ABCB6 transporter inhibitors, pilot screen, K562-ABCB6 cells, flow cytometry, validation set (AID 588550;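 active = inhibition above the screen-wide mean plus 3 SD, about 51%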;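 note: 0% = DMSO wells and 100% = benzethonium chloride 70 µM positive control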); details: K562-ABCB6 porphyrin accumulation, 1 h, at 10 µM, stronger effect = higher value
Chain of ATP-binding cassette sub-family B member 6 (Homo sapiens) (Q9NP58 whole entry, looked up): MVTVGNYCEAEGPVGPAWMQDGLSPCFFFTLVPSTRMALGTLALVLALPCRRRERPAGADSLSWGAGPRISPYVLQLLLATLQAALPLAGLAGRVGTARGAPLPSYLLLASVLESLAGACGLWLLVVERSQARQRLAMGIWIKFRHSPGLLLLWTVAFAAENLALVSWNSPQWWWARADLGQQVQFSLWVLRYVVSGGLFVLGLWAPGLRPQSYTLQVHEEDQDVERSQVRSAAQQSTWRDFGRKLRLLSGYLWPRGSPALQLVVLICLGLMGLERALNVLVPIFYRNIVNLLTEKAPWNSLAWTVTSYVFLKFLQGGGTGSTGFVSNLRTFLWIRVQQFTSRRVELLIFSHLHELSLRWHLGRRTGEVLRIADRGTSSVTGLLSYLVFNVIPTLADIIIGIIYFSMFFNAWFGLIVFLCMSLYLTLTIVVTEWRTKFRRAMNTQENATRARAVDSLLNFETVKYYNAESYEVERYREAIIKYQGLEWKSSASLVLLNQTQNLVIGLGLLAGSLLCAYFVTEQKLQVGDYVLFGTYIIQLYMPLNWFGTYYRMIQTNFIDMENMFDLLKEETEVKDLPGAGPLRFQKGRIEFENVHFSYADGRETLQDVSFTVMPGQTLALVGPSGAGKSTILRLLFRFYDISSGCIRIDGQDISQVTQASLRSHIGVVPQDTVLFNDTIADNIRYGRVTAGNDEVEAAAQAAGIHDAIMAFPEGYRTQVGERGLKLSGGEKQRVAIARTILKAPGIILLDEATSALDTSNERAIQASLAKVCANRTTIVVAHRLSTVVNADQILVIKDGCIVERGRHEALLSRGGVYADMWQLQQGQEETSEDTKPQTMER

[16] = promoters of myeloid differentiation in arrested cells, primary screen, cell-based, GFP/MAC1 double positive, flow cytometry, validation set (AID 588685;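 active = differentiation response of at least 50%, scaled between solvent and reference control, from cells with both markers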;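 note: compound exposure lasts four days before antibody staining and flow analysis; 0% = DMSO wells and 100% = 5 µM fulvestrant positive control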); details: ER-HoxA9 marrow cells, stronger effect = higher value, normalized: vehicle 0, fulvestrant 100

SMILES	percent of DMSO control GFP [1]	GFP response vs DMSO [2]	percent response of DMSO control [3]	GFP response vs DMSO [4]	GFP response, % of DMSO [5]	double positive events [6]	vesicle binding response [6]	inhibition [7]	superoxide response (% of plate) [8]	aptamer binding inhibition [9]	response [10]	inhibition [11]	response [12]	binding (% of control) [13]	efflux inhibition (fraction of control) [14]	inhibition [15]	differentiation response [16]
O=C(O)c1ccc(OCCn2ccnc2)cc1	103% (inactive)	95.6% (inactive)	106% (inactive)	93.7% (inactive)	112% (inactive)	66.1%	173% (inactive)	9.63% (inactive)	91.6% (inactive)	-2% (inactive)	-0.04% (inactive)	-0.39% (inactive)	2.25% (inactive)	101% (inactive)	0.36 (inactive)	16% (inactive)	2.74% (inactive)
COC(=O)C1=C(C)NC(C)=C([N+](=O)[O-])C1c1ccccc1C(F)(F)F (stereo not drawn)	101% (inactive)	110% (inactive)	98.6% (inactive)	97% (inactive)	105% (inactive)	58.2%	160% (inactive)	9.63% (inactive)	102% (inactive)	0% (inactive)	4.56% (inactive)	-3.68% (inactive)	3.77% (inactive)	106% (inactive)	-0.3 (inactive)	4% (inactive)	-7.5% (inactive)
O=S(=O)(CCc1nc2ccccc2[nH]1)c1ccc(Cl)cc1	98.6% (inactive)	106% (inactive)	98.6% (inactive)	124% (inactive)	99.7% (inactive)	60.3%	159% (inactive)	-7.25% (inactive)	104% (inactive)	-2% (inactive)	13.4% (inactive)	-4.72% (inactive)	-0.13% (inactive)	103% (inactive)	-0.21 (inactive)	-7% (inactive)	-16.8% (inactive)
CC(C)N1C(=O)/C(=C\c2nc3ccccc3c(=O)[nH]2)c2ccccc21	103% (inactive)	106% (inactive)	103% (inactive)	128% (inactive)	93.8% (inactive)	60.8%	157% (inactive)	-7.25% (inactive)	125% (inactive)	6% (inactive)	32.8% (inactive)	-10.5% (inactive)	-1.63% (inactive)	101% (inactive)	-0.1 (inactive)	6% (inactive)	-21.6% (inactive)
NNC(=O)c1cc(O)c(O)c(O)c1	105% (inactive)	88.8% (inactive)	114% (inactive)	96% (inactive)	106% (inactive)	59%	149% (inactive)	-1.49% (inactive)	93.7% (inactive)	4% (inactive)	-4.68% (inactive)	12% (inactive)	1.02% (inactive)	91.2% (inactive)	-0.1 (inactive)	5% (inactive)	-2.69% (inactive)
Fc1ccccc1CNCCC(Cc1ccccc1)c1ccc2c(c1)OCO2 (stereo not drawn)	98.8% (inactive)	107% (inactive)	96% (inactive)	90.2% (inactive)	94.9% (inactive)	63.8%	99.6% (inactive)	8.28% (inactive)	104% (inactive)	-1% (inactive)	14% (inactive)	11.7% (inactive)	1.06% (inactive)	105% (inactive)	-0.22 (inactive)	4% (inactive)	-5.68% (inactive)
Cn1c(=O)c2c(ncn2CCO)n(C)c1=O	102% (inactive)	112% (inactive)	116% (inactive)	88.6% (inactive)	101% (inactive)	63.6%	250% (inactive)	-32.3% (inactive)	98.5% (inactive)	-2% (inactive)	15.1% (inactive)	-1.93% (inactive)	0.08% (inactive)	106% (inactive)	-0.17 (inactive)	6% (inactive)	1.64% (inactive)
COc1ccc(/C=C/C(=O)Nc2ccccc2C(=O)O)cc1OC	111% (inactive)	110% (inactive)	106% (inactive)	76.9% (inactive)	99.5% (inactive)	60.2%	50.8% (inactive)	-5.64% (inactive)	123% (inactive)	3% (inactive)	12.8% (inactive)	-8.31% (inactive)	6.81% (inactive)	96.9% (inactive)	0.02 (inactive)	3% (inactive)	-5.62% (inactive)
COc1ccc2oc(C)c(C(N)=O)c2c1	99.5% (inactive)	109% (inactive)	91% (inactive)	118% (inactive)	102% (inactive)	61.6%	132% (inactive)	6.4% (inactive)	96% (inactive)	4% (inactive)	-0.3% (inactive)	7.21% (inactive)	-6.34% (inactive)	100% (inactive)	-0.21 (inactive)	-9% (inactive)	-8.8% (inactive)
CCOC(=O)C1C(=O)OC(C)(C)C1C(C)C(=O)c1ccc(C)cc1 (stereo not drawn)	100% (inactive)	103% (inactive)	93.1% (inactive)	110% (inactive)	116% (inactive)	61.9%	218% (inactive)	-6.23% (inactive)	118% (inactive)	3% (inactive)	-17.2% (inactive)	-19% (inactive)	-5.62% (inactive)	102% (inactive)	-0.09 (inactive)	5% (inactive)	13.7% (inactive)
CC(C)=CCC/C(C)=C/CC/C(C)=C/CC/C(C)=C/CC1=C(C)C(=O)c2ccccc2C1=O	98.2% (inactive)	105% (inactive)	101% (inactive)	121% (inactive)	116% (inactive)	58.9%	205% (inactive)	-7.08% (inactive)	102% (inactive)	2% (inactive)	-16% (inactive)	-12.1% (inactive)	-1.04% (inactive)	99.2% (inactive)	-0.09 (inactive)	-4% (inactive)	-6.96% (inactive)
COc1ccccc1Oc1c(C)oc2c(CN3CCN(CCO)CC3)c(O)ccc2c1=O	104% (inactive)	101% (inactive)	109% (inactive)	98% (inactive)	104% (inactive)	58.7%	111% (inactive)	-11.8% (inactive)	96.1% (inactive)	-1% (inactive)	6.51% (inactive)	-2.65% (inactive)	0.24% (inactive)	103% (inactive)	-0.14 (inactive)	-1% (inactive)	11.5% (inactive)
N/C(=N\OC(=O)c1ccc(Br)o1)c1ccccn1	101% (inactive)	102% (inactive)	95.1% (inactive)	124% (inactive)	96.9% (inactive)	67.8%	232% (inactive)	17.6% (inactive)	117% (inactive)	3% (inactive)	-28.6% (inactive)	2.47% (inactive)	5.72% (inactive)	98.7% (inactive)	-0.04 (inactive)	6% (inactive)	5.85% (inactive)
CCc1cccc2c3c([nH]c12)C(CC)(CC(=O)O)OCC3 (stereo not drawn)	103% (inactive)	106% (inactive)	100% (inactive)	93.3% (inactive)	100% (inactive)	61.9%	36.2% (inactive)	-4.6% (inactive)	107% (inactive)	1% (inactive)	-0.16% (inactive)	-11.4% (inactive)	1.09% (inactive)	86.9% (inactive)	-0.26 (inactive)	-5% (inactive)	3.18% (inactive)
O=C(/C=C/c1ccccc1)NC(=O)c1ccccc1O	106% (inactive)	104% (inactive)	104% (inactive)	121% (inactive)	94.2% (inactive)	59.9%	128% (inactive)	4.27% (inactive)	111% (inactive)	-4% (inactive)	5.9% (inactive)	15.2% (inactive)	-7.97% (inactive)	102% (inactive)	0.07 (inactive)	0% (inactive)	-10.4% (inactive)
COc1ccc(-n2cc(CNCc3cccnc3)c(-c3cccc(F)c3)n2)cc1	105% (inactive)	97.2% (inactive)	115% (inactive)	110% (inactive)	99.1% (inactive)	64.8%	314% (inactive)	-4.6% (inactive)	89.3% (inactive)	0% (inactive)	-13.2% (inactive)	-5.67% (inactive)	-0.1% (inactive)	104% (inactive)	-0.26 (inactive)	20% (inactive)	4.15% (inactive)
O=C(O)COc1ccc2occ(C(=O)c3ccccc3)c2c1	99.8% (inactive)	106% (inactive)	101% (inactive)	96% (inactive)	92.9% (inactive)	63.9%	180% (inactive)	15.1% (inactive)	107% (inactive)	4% (inactive)	-5% (inactive)	0.98% (inactive)	0.64% (inactive)	94.2% (inactive)	-0.17 (inactive)	3% (inactive)	7.09% (inactive)
Cc1ccc2ncnc(NCCCCCC(=O)O)c2c1	105% (inactive)	103% (inactive)	105% (inactive)	106% (inactive)	108% (inactive)	64.6%	130% (inactive)	8.29% (inactive)	114% (inactive)	-1% (inactive)	0.4% (inactive)	13.1% (inactive)	5.01% (inactive)	101% (inactive)	0.135 (inactive)	4% (inactive)	-14.8% (inactive)
CCOc1ccc2ccccc2c1C(=O)N[C@@H]1C(=O)N2[C@@H]1SC(C)(C)[C@@H]2C(=O)O	101% (inactive)	112% (inactive)	93.1% (inactive)	85.5% (inactive)	97.5% (inactive)	67.6%	994% (inactive)	-3.57% (inactive)	108% (inactive)	2% (inactive)	1.55% (inactive)	17.1% (inactive)	0.05% (inactive)	95.5% (inactive)	0.14 (inactive)	8% (inactive)	11% (inactive)
